# According to PubChem BioAssay (NCATS):
# Several values for one entry are separate records, joined by “and”; a condition that tells them apart may be missing. Equal values may be shown once. Results filed as inconclusive are left out. A call without a number means that no potency is given here. Values without a mark were called inactive. Activity calls are given as the source filed them. Unless noted, calls come from the whole dose curve; as a rule, active = well fitted curve in the direction sought with a large enough effect; inconclusive = small, poorly fitted or top-dose-only effect, or another doubt; inactive = no such curve, though single readings can be large; an effect the other way counts as inactive or inconclusive. Where a SMILES comes first, the peptide text is derived from it. [ ]: non-standard residue; d: D form. PhLac = O=C(O)[CH](O)Cc1ccccc1; NMeV = CN[CH](C(=O)O)C(C)C
# Legend:
# [1] = molecular target: Cytochrome P450 2C9 (Homo sapiens) (UniProt P11712); experiment: Cytochrome P450 family 2 subfamily C member 9 (CYP2C9) small molecule antagonists: luciferase biochemical (cell-free) qHTS assay (AID 1645842; active = well fitted curve in the direction sought with a large enough effect in the repeat runs; an effect the other way counts as inactive or inconclusive; note: nearly all actives have a fitted effect of over 55% in size; for activity change, negative = inhibition: series mostly up to about 57 µM)
# Chain of Cytochrome P450 2C9 (Homo sapiens) (P11712 whole entry, looked up): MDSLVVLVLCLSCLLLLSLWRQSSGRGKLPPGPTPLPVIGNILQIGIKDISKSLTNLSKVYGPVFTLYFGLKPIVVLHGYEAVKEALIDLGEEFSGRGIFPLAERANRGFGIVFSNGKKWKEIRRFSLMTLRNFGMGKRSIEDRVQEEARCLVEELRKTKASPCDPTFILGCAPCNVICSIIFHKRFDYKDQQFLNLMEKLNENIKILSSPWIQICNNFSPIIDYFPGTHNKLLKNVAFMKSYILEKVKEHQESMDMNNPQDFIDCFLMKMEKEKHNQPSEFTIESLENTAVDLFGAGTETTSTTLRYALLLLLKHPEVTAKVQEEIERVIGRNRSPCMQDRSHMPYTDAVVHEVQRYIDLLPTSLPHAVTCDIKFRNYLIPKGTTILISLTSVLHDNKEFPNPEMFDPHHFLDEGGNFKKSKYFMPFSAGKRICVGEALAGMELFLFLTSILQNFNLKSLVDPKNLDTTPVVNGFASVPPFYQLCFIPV
# How it was run: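 P450-Glo CYP2C9 system: proluciferin substrate with enzyme in mix containing 0.4% BSA, 10 min at room temperature, then NADPH regeneration solution added and incubated 1 h at 37C. Detection reagent stopped reaction; luminescence read after 20 min as RLU.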
# [2] = Primary qHTS for inhibitors of nuclear receptor binding SET domain protein 2 (NSD2) in an isogenic RCH-ACV NSD2 p.E1099K mutant (9B) (AID 1645876); note: nearly all actives have a fitted effect of over 70% in size
# [3] = Primary qHTS for inhibitors of nuclear receptor binding SET domain protein 2 (NSD2) in an RCH-ACV wild type WT cells (2C) (AID 1645877); note: nearly all actives have a fitted effect of over 70% in size
# Potency is the fitted concentration of half-maximal effect.
compound,measurement,setting,value
O=S(=O)(O)c1ccc2c(N=Nc3ccc(S(=O)(=O)O)c4ccccc34)c(O)c(S(=O)(=O)O)cc2c1,Potency,[1],12 µM (active)
O=C(NCc1ccc(OC(F)(F)F)cc1)C1c2ccccc2C(=O)N1C1CCOCC1 (centres undefined),Potency,[1],12 µM (active)
same,Potency,[2],inactive
same,Potency,[3],inactive
CC(C)(C)NCc1cc(Nc2ccnc3cc(Cl)ccc23)c2c(c1O)CCCC2,"activity change, negative = inhibition",[1],-23.1% [at 11.5 µM]
same,"activity change, negative = viability loss",[2],-8.87% [at 0.588 µM]
same,"activity change, negative = cell killing",[3],-13.7% [at 0.588 µM]
O=C(O)C[C@@H](NC(=O)c1cc(-c2ccc(-c3ccncc3)cc2)cs1)c1ccccc1,Potency,[1],26.8 µM (active)
same,Potency,[2],inactive
same,Potency,[3],inactive
C/C(=C\CCC(C(=O)O)C1CCC2(C)C3=C(CCC12C)C1(C)CCC(=O)C(C)(C)C1CC3)C(=O)O (centres undefined),Potency,[2],inactive
C=C1CCC[C@]2(C)C[C@]3(O)OC(=O)C(C)=C3C[C@@H]12,Potency,[2],inactive
COC(=O)C1=C(C#N)NC(C)=C(C(=O)OC(C)C)C1c1cccc([N+](=O)[O-])c1 (centres undefined),Potency,[1],1.07 µM (active)
O=C(CCCCc1ccc2ccccc2c1)C(F)(F)F,Potency,[1],9.52 µM (active)
same,Potency,[2],inactive
same,Potency,[3],inactive
Cn1c(=O)cc(N2CCCC(N)C2)n(Cc2ccccc2C#N)c1=O (centres undefined),Potency,[1],inactive
same,Potency,[2],inactive
same,Potency,[3],inactive
O=C(/C=C/c1ccc(O)cc1)O[C@H]1[C@@H]2C=CO[C@@H](O[C@@H]3O[C@H](CO)[C@@H](O)[C@H](O)[C@H]3O)[C@@H]2[C@@]2(CO)O[C@@H]12,Potency,[2],inactive
same,Potency,[3],inactive
CCN(c1cc(C#CCN2CCOCC2)cc(C(=O)NCc2c(C)cc(C)[nH]c2=O)c1C)C1CCC(N(C)CCOC)CC1 (centres undefined),Potency,[2],inactive
same,Potency,[3],inactive
COC1CC(=O)CCC(C)OC(=O)CC1O (centres undefined),Potency,[2],inactive
same,Potency,[3],inactive
CC(=O)O[C@H]1[C@H](C)[C@@H](O)[C@H]2[C@@H]1C=C(C(=O)O)[C@H]1C[C@@H]3[C@H]([C@H]21)[C@H]1C(=O)O[C@@H]2CC[C@@]3(C)O[C@]1(O)[C@@H]2C,Potency,[2],inactive
same,Potency,[3],inactive
CC1=CCC2C(C)(CO)CCCC2(C)C1CC12OC1C(O)C(CO)=CC2O (centres undefined),Potency,[2],inactive
same,Potency,[3],inactive
COc1c(C)c(OCC=C(C)C)cc2c1C(=O)NC2=O,Potency,[2],inactive
same,Potency,[3],inactive
C=C1[C@@H]2[C@H]3OC(=O)C(=C)[C@@H]3CC[C@@](C)(O)[C@@H]2C[C@@H]1O[C@@H]1O[C@H](CO)[C@@H](O)[C@H](O)[C@H]1O,Potency,[2],inactive
same,Potency,[3],inactive
CCOC(=O)[C@H]1O[C@@H]1C(=O)N[C@@H](CC(C)C)C(=O)NCCC(C)C,Potency,[2],inactive
same,Potency,[3],inactive
CC1(CCC(=O)O)C(=O)C=CC23CC4CC(OC4(C)C2O)C13 (centres undefined),Potency,[2],inactive
same,Potency,[3],inactive
CCN[C@@H]1C[C@H](N)[C@@H](O[C@H]2OC(CN)=CC[C@H]2N)[C@H](O)[C@H]1O[C@H]1OC[C@](C)(O)[C@H](NC)[C@H]1O,Potency,[2],inactive
same,Potency,[3],inactive
CC1OC(OC2C(C)OC(OC3C(OC(=O)/C=C/c4ccc(O)cc4)C(CO)OC(OC4(COC(=O)/C=C/c5ccc(O)cc5)OC(CO)C(O)C4O)C3OC3OCC(O)(CO)C3O)C(O)C2O)C(O)C(O)C1O (centres undefined),"activity change, negative = viability loss",[2],-6.92% [at 9.23 µM]
same,"activity change, negative = cell killing",[3],-11.9% [at 9.23 µM]
CCOc1cc2ncc(C#N)c(Nc3ccc(OCc4ccccn4)c(Cl)c3)c2cc1NC(=O)/C=C/CN(C)C,Potency,[2],282 nM (active) and 1.32 µM (active)
same,Potency,[3],282 nM (active) and 833 nM (active)
C=CC1(C)CC(OC(=O)C(=C)C(O)COC(C)=O)C(C(=C)C(=O)OC)C(O)C1C(=C)CO (centres undefined),Potency,[2],inactive
CC1=C(C)C(=O)OC(C(C)C2C(O)CC3C4C5OC5C5(O)CC(OC6OC(CO)C(O)C(O)C6O)CC(O)C5(C)C4CCC32C)C1 (centres undefined),Potency,[2],inactive
same,Potency,[3],inactive
CC(C)C(C(=O)N1CCCC1C(=O)O)N(C)C(=O)C(O)Cc1ccccc1 (centres undefined) (H-[PhLac]-[NMeV]-Pro-OH; configuration not given here),Potency,[2],inactive
same,Potency,[3],inactive
COC(=O)[C@]12C(=O)C(C)=C(O)[C@@]1(C)C(C)=CC1[C@@]34CC[C@@H](OC(C)=O)C(C)(C)C3[C@H](C[C@]12C)OC4=O (some centres undefined),Potency,[2],inactive
same,Potency,[3],inactive
COc1ccc(C2=CC(=O)OC2Cc2ccc(O)cc2)c(O)c1 (centres undefined),Potency,[2],inactive
same,Potency,[3],inactive
C[C@H]1[C@H](C)CC[C@]2(C(=O)O)CC[C@]3(C)C(=CC[C@@H]4[C@@]5(C)C[C@@H](O)[C@H](O)[C@@](C)(CO)[C@@H]5CC[C@]43C)[C@H]12,Potency,[2],inactive
same,Potency,[3],inactive
